Test results from PubChem BioAssay AID1347165 (National Center for Advancing Translational Sciences (NCATS), 2019).
Screen size: about 220,000 compounds; about 5,700 (2.6%) were called active. Inconclusive results (about 18%) are left out. The entries come from a sample that favours actives as a whole. A number with no mark means an inactive call. The call rests on the fitted dose curve; in most records, active means well fitted inhibition curve with a large enough effect; inconclusive means small, poorly fitted or top-dose-only effect; inactive means no such curve, though single readings can be large or run the other way.

Target: Lysine-specific demethylase 5B (Homo sapiens) (UniProt Q9UGL1)
Sequence (Q9UGL1 whole entry, looked up): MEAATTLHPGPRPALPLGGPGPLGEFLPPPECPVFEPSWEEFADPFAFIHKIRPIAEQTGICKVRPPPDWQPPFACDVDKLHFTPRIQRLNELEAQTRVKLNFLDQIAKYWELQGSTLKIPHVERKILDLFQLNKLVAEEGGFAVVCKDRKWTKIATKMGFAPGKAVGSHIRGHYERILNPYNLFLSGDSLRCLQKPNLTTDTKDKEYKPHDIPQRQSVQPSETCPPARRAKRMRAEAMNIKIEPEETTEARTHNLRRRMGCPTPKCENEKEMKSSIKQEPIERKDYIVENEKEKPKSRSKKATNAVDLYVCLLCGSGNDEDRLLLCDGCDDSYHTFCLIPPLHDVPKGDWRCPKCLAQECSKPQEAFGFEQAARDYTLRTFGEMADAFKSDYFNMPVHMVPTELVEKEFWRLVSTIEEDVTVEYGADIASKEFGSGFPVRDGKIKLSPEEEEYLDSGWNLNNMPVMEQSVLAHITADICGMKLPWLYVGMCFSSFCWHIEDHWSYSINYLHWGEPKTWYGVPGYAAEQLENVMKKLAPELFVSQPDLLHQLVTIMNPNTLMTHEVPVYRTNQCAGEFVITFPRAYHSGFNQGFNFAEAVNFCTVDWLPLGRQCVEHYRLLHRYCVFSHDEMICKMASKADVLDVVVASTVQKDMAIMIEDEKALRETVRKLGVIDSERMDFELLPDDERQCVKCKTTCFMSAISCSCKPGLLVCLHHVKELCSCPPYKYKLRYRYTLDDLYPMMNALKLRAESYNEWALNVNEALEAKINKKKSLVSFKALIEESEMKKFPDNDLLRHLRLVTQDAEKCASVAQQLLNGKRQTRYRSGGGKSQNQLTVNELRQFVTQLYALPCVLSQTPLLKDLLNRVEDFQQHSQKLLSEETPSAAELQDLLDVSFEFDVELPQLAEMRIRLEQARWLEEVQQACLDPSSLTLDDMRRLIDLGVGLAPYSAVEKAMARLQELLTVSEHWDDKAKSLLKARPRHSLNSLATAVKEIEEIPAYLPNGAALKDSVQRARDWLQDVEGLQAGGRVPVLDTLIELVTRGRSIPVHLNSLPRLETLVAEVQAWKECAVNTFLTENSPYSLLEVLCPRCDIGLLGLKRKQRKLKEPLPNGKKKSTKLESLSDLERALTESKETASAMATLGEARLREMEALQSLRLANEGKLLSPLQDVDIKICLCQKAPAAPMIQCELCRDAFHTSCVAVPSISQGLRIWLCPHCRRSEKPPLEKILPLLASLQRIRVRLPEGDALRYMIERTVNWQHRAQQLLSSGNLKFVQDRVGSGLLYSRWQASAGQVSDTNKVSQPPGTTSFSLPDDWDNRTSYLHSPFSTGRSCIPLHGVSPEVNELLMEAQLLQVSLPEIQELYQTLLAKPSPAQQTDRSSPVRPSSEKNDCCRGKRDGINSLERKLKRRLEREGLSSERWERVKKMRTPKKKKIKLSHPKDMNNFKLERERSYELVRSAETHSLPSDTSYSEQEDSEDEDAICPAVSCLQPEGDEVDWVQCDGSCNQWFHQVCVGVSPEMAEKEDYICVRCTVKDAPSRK
Test: Primary screen for KDM5B Histone Demethylases FDH-coupled qHTS; further: nearly all actives have a fitted effect of over 70% in size; on activity change, negative = inhibition: 0% is about no effect
Details: FDH-coupled NADH fluorescence (FDH is formaldehyde dehydrogenase); series mostly up to 57.7 µM; activity change, negative = inhibition: at the top concentration
Method in brief: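 KDM5BΔAP (200 nM final) in 50 mM HEPES pH 7.5, 0.01% Tween-20 was preincubated 10 min at RT with compound over a concentration range. Substrate mix (H3K4me3 12.5 µM, α-KG 25 µM, Fe²⁺, ascorbate, NAD⁺, FDH) was added, and NADH fluorescence change over 30 min gave dose-response curves.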
Potency means the concentration at half of the fitted maximal effect.

Compared with `CC(=O)Nc1cccc(C(=O)N2CCC3(CC2)NC(=O)N(c2cccc(Cl)c2)N3)c1`, `O=C(c1cccc(Cl)c1)N1CCc2nc(C3CC3)nc(-c3ccc(Cl)cc3)c2C1` is lower in “activity change, negative = inhibition” value: -3.68% for the first, -13.9% for the second.

First: COc1ccc(S(=O)(=O)N(C)Cc2nc(-c3ccc(OC(F)(F)F)cc3)no2)cc1
Second: COc1cccc(-c2noc(CC3CCN(C(=O)c4ccc(F)cc4)CC3)n2)c1
The “activity change, negative = inhibition” value of the first is lower: -5.21% for the first, 10.6% for the second.

First: Cc1c(C)[n+](=O)c2ccccc2n1[O-]
Second: Cc1ccc(CNC(=O)c2nn(C)c(=O)c3ccccc23)cc1
The “activity change, negative = inhibition” value of the first is higher: -2.24% for the first, -8.52% for the second.

First: O=C(COC(=O)Cc1ccc(Cl)c(Cl)c1)NCc1ccc(F)cc1
Second: COc1ccc(CNC(=O)CN(Cc2ccccc2Cl)C(=O)c2csnn2)cc1
The “activity change, negative = inhibition” value of the first is higher: 5.54% for the first, -46.8% for the second.

First: COC(=O)[C@H](Cc1ccc(OC)cc1)NC(=O)[C@@H]1CN(C(=O)c2cccc(F)c2)CCN1C(=O)c1cccc(F)c1
Second: CCc1ccc(C2C(C(=O)Nc3ccccc3)=C(C)Nc3c(C(=O)Nc4ccc(F)cc4)cnn32)cc1 (stereo not given)
The “activity change, negative = inhibition” value of the first is higher: 26.6% for the first, -3.45% for the second.

Going from `CC(C)(C)C(=O)NCCCC(=O)NCCc1cccs1` to `Cc1cc(=O)oc2cc(OCC(=O)NCc3cccs3)c(Cl)cc12`, the “activity change, negative = inhibition” value falls from 27.1% to -21%.

Compared with `CC(Sc1ccc2c(c1)OCCCO2)C(=O)O` (stereo not given), `O=C(CSc1ncnc2sccc12)c1ccc2c(c1)OCCCO2` is higher in “activity change, negative = inhibition” value: -13.6% for the first, 3.77% for the second.

Compared with `CCCc1nnc2sc(-c3ccc4c(c3)OCCO4)nn12`, `Cc1cccc(OCc2nn3c(CN4CCOCC4)nnc3s2)c1` is lower in “activity change, negative = inhibition” value: 109% for the first, 14.6% for the second.

First: Cc1cc(C)cc(-c2nnc(SCC(=O)N3CCCC(C)C3)o2)c1 (stereo not given)
Second: CCCNC(=O)N1CC(Oc2ccc(-c3nc(C)no3)cc2)C1
The “activity change, negative = inhibition” value of the first is higher: 17% for the first, 9.29% for the second.

Compared with `O=C(Cn1cccc1-c1nc(-c2ccccc2)no1)Nc1ccccc1F`, `Cc1noc(-c2ccccc2NC(=O)C2CC(=O)N(c3cccc(C(F)(F)F)c3)C2)n1` (stereo not given) is lower in “activity change, negative = inhibition” value: 6.26% for the first, 5% for the second.

Compared with `COc1ccc(-c2c3c(=O)n(C)c(=O)n(C)c3c3n2C(C)(C)COC3c2cccc(OC)c2)cc1` (stereo not given), `COc1ccc(NC(=O)Cc2c(C)c3ccc(O)cc3oc2=O)cc1` is lower in “activity change, negative = inhibition” value: 9.3% for the first, -1590% for the second.

Going from `Cc1cc(C)c(-c2cc(C(=O)Nc3ccccc3C(F)(F)F)[nH]n2)c(O)c1` to `CC(NC(=O)c1ccc(SC(F)(F)F)cc1)c1ccccn1` (stereo not given), the “activity change, negative = inhibition” value rises from -15.4% to 15.1%.

Going from `Cc1cc(C(=O)NCCc2ccc(Cl)cc2)n(-c2ccccc2)n1` to `CC(C)c1nc2c(c(-c3ccc(Cl)cc3)n1)CN(C(=O)c1ccccc1)CC2`, the “activity change, negative = inhibition” value falls from 21.8% to 0.108%.

Compared with `CCOC(=O)C1CCN(CC(O)c2cccc(C(F)(F)F)c2)CC1` (stereo not given), `COCC(=O)N(C1CCOCC1)C1CCN(C(=O)c2cccc(OC)c2)CC1` is higher in “activity change, negative = inhibition” value: 9.21% for the first, 20% for the second.

Going from `O=C(c1cccnc1)N1CCN(c2cc(-c3ccccc3)[nH]n2)CC1` to `O=C(c1cccnc1)N1CCC2(CCCN(C3CCOCC3)C2=O)C1` (stereo not given), the “activity change, negative = inhibition” value falls from 11.3% to 10.8%.

First: Cc1ccc(NC(=O)Nc2ccc3nc(N4CCOCC4)cc(C)c3c2)cc1
Second: O=C(Nc1ccc2oc(=O)ccc2c1)c1cccc2ccccc12
The “activity change, negative = inhibition” value of the first is higher: -9.19% for the first, -28.6% for the second.

First: CCc1nc2c(c(-c3ccc(Cl)cc3)n1)CCN([S+](=O)([O-])c1cccs1)CC2
Second: CCc1ccc(C(=O)C(C)Sc2nc3ccccc3c(=O)n2CCC(=O)OC)cc1 (stereo not given)
The “activity change, negative = inhibition” value of the first is lower: -5.25% for the first, -1.17% for the second.

Compared with `O=C(O)c1ccc(C(=O)C2CCCCC2C(=O)O)cc1` (stereo not given), `CC1CCCCN1CCNC(=O)c1cc2c(s1)-c1ccccc1OC2` (stereo not given) is lower in “activity change, negative = inhibition” value: -1.13% for the first, -2590% for the second.

Compared with `Cc1nn(-c2ncnc3nc[nH]c23)c2c1C(c1ccc(F)cc1F)CC(=O)N2` (stereo not given), `CN(C)c1ccc(C(=O)NCc2nnc3cc(-c4nc(C5CC5)no4)ccn23)cc1` is higher in “activity change, negative = inhibition” value: 4.52% for the first, 14.7% for the second.

First: Cc1cc2c(s1)CCCCCCCCCC/C2=N\Nc1ccc([N+](=O)[O-])cc1
Second: COc1ccc(CNC(=O)c2ccc3oc(C(C)C)nc3c2)cc1
The “activity change, negative = inhibition” value of the first is lower: 2.3% for the first, 3.12% for the second.

Compared with `CC1(C)CC(NC(=O)Nc2ccc(OC(F)(F)F)cc2)CC(C)(C)N1`, `CC(C(=O)N1CCc2ccccc21)N(C)CC(=O)Nc1ccc(F)cc1` (stereo not given) is higher in “activity change, negative = inhibition” value: -11.3% for the first, -3.95% for the second.

Going from `CCCC(=O)Nc1ccc2c(c1)nc(CCNC(=O)c1ccco1)n2C` to `CSc1ncc(C(=O)NCCCc2ccccc2)c(C)n1`, the “activity change, negative = inhibition” value rises from 7.76% to 30.1%.

Going from `NS(=O)(=O)c1ccc(F)c(C(=O)NCc2noc(-c3ccco3)n2)c1` to `COc1ccc(CC(=O)NC(CCSC)c2nc3ccccc3[nH]2)cc1` (stereo not given), the “activity change, negative = inhibition” value falls from 8.53% to 5.81%.

With `CCCCCCCCOc1ccc(C(=O)c2ccccc2O)c(O)c1` the “activity change, negative = inhibition” value was -22.5%.

With `O=[S+]([O-])(Nc1cccnc1)c1ccc2c(c1)OCCN(Cc1cscn1)C2` the Potency was 35.5 µM (active).
For `c1cc(-c2ccc3c(c2)OCCCO3)n2ncnc2n1`, the Potency was 15.8 µM (active).
For `CC(C)c1nc2nccc(-c3ccc4c(c3)OCCCO4)n2n1`, the Potency was 22.4 µM (active).
In the case of `Cc1cc(CNC(=O)c2ccc(-c3ccccc3Cl)o2)n(C)n1`, the Potency is reported as 20 µM (active).
In the case of `O=C1c2cc(N3CCOCC3)nc(-c3cccnc3)c2CN1C1COC1`, the Potency is reported as 31.6 µM (active).
For `COc1cccc(-c2nc(N3CCOCC3)cc3c2CN(CC2CC2)C3=O)c1`, the Potency was 39.8 µM (active).
`Cc1ccc(-c2nc(N3CCOCC3)cc3c2CN(Cc2cnn(C)c2)C3=O)cn1` was tested, and the Potency was 35.5 µM (active).
`CN(C)C(=O)c1nc(-c2ccc(Cl)cc2Cl)c2cnccn12` was tested, and the Potency was 100 µM (active).
For `COc1ccc(C(=O)NCc2nnc3cc(-c4nc(C)no4)ccn23)cc1`, the Potency was 25.1 µM (active).
For `CCc1noc(-c2ccn3c(CNC(=O)c4ccco4)nnc3c2)n1`, the Potency was 28.2 µM (active).
With `O=C(NCc1nnc2cc(-c3nc(C4CC4)no3)ccn12)c1ccc(F)cc1Cl` the Potency was 28.2 µM (active).
`N#CC1CCN(C(=O)c2nc(-c3ccc(Cl)cc3)c3ccccn23)CC1` was tested, and the Potency was 25.1 µM (active).
`C=CCCC(CN1CCCC1)Oc1cncc(C(=O)N2CCCC2)n1` (stereo not given) was tested, and the Potency was 8.91 µM (active).

Compared with `O=[S+]([O-])(Nc1ccccc1)c1ccc2c(c1)OCCN(Cc1cccs1)C2`, `O=[S+]([O-])(Nc1cccnc1)c1ccc2c(c1)OCCN(Cc1ccc(F)cc1)C2` is higher in “activity change, negative = inhibition” value: -9.43% [at 86.2 µM] for the first, 4.51% [at 86.2 µM] for the second.

Going from `Fc1ccc(CNC[C@H]2Cn3c(-c4ccc5c(c4)OCCO5)cnc3CO2)cc1` to `CN(C)C(=O)c1nc(-c2cccnc2)c2ccccn12`, the “activity change, negative = inhibition” value falls from -24.6% [at 86.2 µM] to -6220% [at 86.2 µM].

With `CC(C)NC(=O)C1CCc2nnc(CNC(=O)c3ccc(Cl)cc3Cl)n21` (stereo not given) the “activity change, negative = inhibition” value was -7.29% [at 115 µM].
